Source: PubChem BioAssay
Only some compounds are listed: those with a hit (about 5.8% of all), similar ones and a draw of the others.
12-LOX inh: Primary qHTS assay for inhibitors of human arachidonate 12S-lipoxygenase (ALOX12): Round 2; Potency, µM (top dose mostly 108 µM), for inactives: at the top dose activity change, negative = inhibition, usual class: inhibitors; AID 1671190, 2021; purified 12hLO, xylenol orange hydroperoxide absorbance; 580,000 compounds, 1.1% hits; Polyunsaturated fatty acid lipoxygenase ALOX12 (Homo sapiens), P18054; note: % is set by controls: 0 for no effect and ±100 for the full control effect
Target sequence (P18054 whole entry, looked up): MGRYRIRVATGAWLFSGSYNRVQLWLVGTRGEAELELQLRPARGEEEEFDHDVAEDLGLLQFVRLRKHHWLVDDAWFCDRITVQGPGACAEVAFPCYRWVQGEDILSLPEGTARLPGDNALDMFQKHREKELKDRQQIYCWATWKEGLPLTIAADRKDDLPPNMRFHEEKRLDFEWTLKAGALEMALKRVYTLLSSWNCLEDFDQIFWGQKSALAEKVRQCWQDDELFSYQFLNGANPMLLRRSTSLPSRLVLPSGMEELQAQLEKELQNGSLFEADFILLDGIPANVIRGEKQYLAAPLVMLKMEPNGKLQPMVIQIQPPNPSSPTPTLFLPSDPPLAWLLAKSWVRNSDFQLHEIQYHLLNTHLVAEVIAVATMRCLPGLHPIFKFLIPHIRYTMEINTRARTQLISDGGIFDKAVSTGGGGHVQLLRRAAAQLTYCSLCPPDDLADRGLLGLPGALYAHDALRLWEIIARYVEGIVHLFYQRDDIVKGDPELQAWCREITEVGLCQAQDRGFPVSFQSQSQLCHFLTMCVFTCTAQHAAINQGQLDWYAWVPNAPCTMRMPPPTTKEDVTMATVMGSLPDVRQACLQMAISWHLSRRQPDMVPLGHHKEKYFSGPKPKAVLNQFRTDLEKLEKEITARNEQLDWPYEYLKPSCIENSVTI
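Purified human 12hLO at 150 nM in 25 mM Hepes, 0.01% Triton X-100, pH 7.0, preincubated 15 min at room temperature with compound. Reaction started with 40 uM arachidonic acid, 30 min at room temperature. Hydroperoxide measured by Fe-xylenol orange, 573/405 nm absorbance ratio.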
KB-3-1 cytotox: qHTS assay for MDR1-selective chemotherapeutics: Primary screen using the parental adenocarcinoma cell KB-3-1; KB-3-1 viability, CellTiter-Glo ATP luminescence, 72 h; Potency, µM (titrated, usually from 46.1 µM), hits mostly cytotoxic; 400,000 compounds, 1.4% hits; AID 1347075, 2019; note: % is set by controls: 0 for no effect and ±100 for the full control effect; nearly all actives have a fitted effect of over 60% in size
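Here the drug-naive KB-3-1 line serves as comparator for MDR sub-line selectivity; cells received compound titrations, 72 h at 37 °C, then CellTiter-Glo readout.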
SW480 rereplic: A quantitative high throughput screen for small molecules that induce DNA re-replication in SW480 colon adenocarcinoma cells; SW480 DNA re-replication, Hoechst DNA content imaging, 48 h; Potency, µM (titrated, usually from 46.1 µM), for the others: at the highest dose re-replication activation, hits mostly activators; 340,000 compounds, 1.8% hits; note: % of control where 0% means no effect; nearly all actives have a fitted effect of over 55% in size
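Quantitative HTS format with DMSO vehicle controls; 48 hr drug incubation at 37 C, then 40 min Hoechst staining and scanning imager measurement at 405 nm excitation.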
KB-V1 MDR tox: qHTS assay for MDR1-selective chemotherapeutics: Primary screen using the drug-selected MDR subline cells KB-V1. KB-V1 MDR cells viability, CellTiter-Glo, 72 h. Potency, µM (top dose mostly 46.1 µM), hits mostly cytotoxic. 400,000 compounds, 3.4% hits; note: % is set by controls: 0 for no effect and ±100 for the full control effect; nearly all actives have a fitted effect of over 60% in size
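KB-V1 cells (P-gp-expressing MDR subline of KB-3-1) in phenol-red-free DMEM with 10% FBS were exposed to library compounds over a concentration series for 72 h at 37 degrees C. Viability read by CellTiter-Glo luminescence; concentration-effect curves fitted after normalization.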
PINK1 expr mod: A Quantitative High throughput Screen to Identify Chemical Modulators of PINK1 Expression; PINK1 immunofluorescence, high-content cytometry, 24 h; AID 624263, 2012; Potency, µM (top dose mostly 76.6 µM), without a hit: top-dose activation (PINK1 increase), actives largely listed as activators; 410,000 compounds, 0.2% hits; active = well fitted activation curve with a large enough effect; inconclusive = small, poorly fitted or top-dose-only effect; cell line not stated here; note: % of control where 0% means no effect; nearly all actives have a fitted effect of over 65% in size
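Compound titrations (5 concentrations, 24 h) on a stable cell line; DMSO and CCCP controls. Endpoint: fixed-cell PINK1 immunofluorescence with mitochondrial, cell and nuclear markers, scanned by microplate cytometer.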
MCF10A rereplic: A quantitative high throughput screen for small molecules that induce DNA re-replication in MCF 10a normal breast cells; 350,000 compounds, 2.9% hits; Potency, µM (highest dose often 46.1 µM), for inactives: at the top dose activity, positive = re-replication, most hits filed as activators; MCF 10A DNA re-replication, Hoechst nuclear intensity, 48 h; AID 624296, 2012; note: % of control where 0% means no effect; nearly all actives have a fitted effect of over 50% in size
* marks the source's active call; other numbers are inactive results; i = inactive; ? = inconclusive; . = no result shown; ! = not confirmed by another sample; [ ] = another dose, or the depositor's remark. Unless noted, calls come from the whole dose curve; as a rule, active = well fitted curve in the direction sought with a large enough effect; inconclusive = small, poorly fitted or top-dose-only effect, or another doubt; inactive = no such curve, though single readings can be large; an effect the other way counts as inactive or inconclusive. Potency is the fitted concentration of half-maximal effect.

SMILES | 12-LOX inh | KB-3-1 cytotox | SW480 rereplic | KB-V1 MDR tox | PINK1 expr mod | MCF10A rereplic
COc1cccc(S(=O)(=O)Nc2cccc(C(=O)N3CCCCCC3)c2)c1 | -14% | i | -37% | 15µM* | -1% | 10%
CC(=O)OC1=CSc2cccc3cccc1c23 | 40µM* | . | . | . | . | .
COc1ccc(-c2csc(N(CCc3ccc(OC)c(OC)c3)C(=O)COc3ccccc3)n2)cc1 | 0% | i | -9% | 3.7µM* | 1%[38.3 µM] | 6%
c1ccc2c(c1)oc1c(N3CCOCC3)ncnc12 | ? | i | -3% | i | 0% | 14%
COc1cc(CNc2ccc(C(=O)O)cc2)cc(Br)c1OCC(=O)NC(C)(C)C | -26% | i | -23% | ? | 3% | -4%
CON(C)c1nc(OCCNC(=O)OCc2ccc(Cl)cc2C)nc(N(C)C)n1 | -16% | i | -1% | 1.6µM* | 10% | 7%
O=C(c1cccn(Cc2ccc(Cl)c(Cl)c2)c1=O)N1CCOCC1 | 6% | ? | -3% | ? | 3%[38.3 µM] | 3%
COc1ccc(C(=O)Nc2sc3c(c2C(N)=O)CCC(C)C3)c(OC)c1OC (centres undefined) | -30% | . | . | . | . | .
COc1cc(/C=C(/C(=O)O)c2ccc(-c3ccccc3)cc2)cc(OC)c1OC | -8% | ? | 21µM* | ? | 7% | 15µM*
COC(=O)c1ccc(/C=C/C(=O)c2ccc(OC)c(OC)c2)cc1 | . | ? | ? | ? | -2% | ?
Cn1c(=O)n(C)c2cc(NC(=O)CCl)ccc21 | ? | 4.6µM* | ? | 16µM* | 1% | 18µM*
CS(=O)(=O)c1ccc(S(=O)CC(=O)Oc2ccc(Cl)cc2)c([N+](=O)[O-])c1 (centres undefined) | . | 21µM* | 6.5µM* | ? | -4% | 4.6µM*
O=C(/C=C/c1ccccc1Cl)c1ccccc(=O)c1O | ? | 21µM* | 12µM* | 18µM* | 14% | 10µM*
Cc1ccc(S(=O)(=O)/N=C2\C=C(NS(=O)(=O)c3ccccc3)C(=O)c3ccccc32)c(C)c1 | ? | i | -8% | i | -1% | ?
CCOC(=O)Cc1csc(NC(=O)Cc2c(C)c3c(OC)cc(C)cc3oc2=O)n1 | 16% | . | . | . | . | .
COc1cc(/C=C/c2nc(C#N)c(NCCCn3ccnc3)o2)cc(OC)c1OC | 18% | . | . | . | . | .
CCOc1ccc(/C=C2\SC(=S)NC2=O)cc1OC | -9% | i | -2% | i | -2% | 1%
O=C1NC(=O)/C(=C/c2ccc(N3CCOCC3)o2)N1 | ? | i | -11% | i | 3% | 5%
CC1(C)C(=O)N(c2ccccc2)C1c1ccccc1O (centres undefined) | -69% | ? | ? | i | 6% | 7.3µM*
CCCC(=O)Nc1cc(Cl)ccc1N1CCN(C(=O)CC)CC1 | 8% | i | 21% | ? | . | 18µM*
COc1ccc(-c2cc(C#N)nc(Cl)n2)cc1 | 4.5µM* | i | 24% | i | 1% | ?
CCOc1cnn(-c2ccccc2)c(=O)c1Cl | 229% | i | 6% | i | 23% | 26µM*
CCc1nnc(NC(=O)c2ccc(Cl)c(S(=O)(=O)N3CCc4ccccc43)c2)s1 | 0% | 21µM* | -6% | 13µM* | 8% | 22%
O=C(COC(=O)c1cc(S(=O)(=O)N2CCCCC2)ccc1N1CCOCC1)c1ccc(Cl)cc1 | -25% | i | 6.5µM* | i | 4% | 1%
Cc1cccc(NC(=O)C(C#N)C(=O)CCc2ccccc2)c1 (centres undefined) | 32µM* | . | . | . | . | .
SMILES | 12-LOX inh | KB-3-1 cytotox | SW480 rereplic | KB-V1 MDR tox | PINK1 expr mod | MCF10A rereplic
CCN(C1CCCCC1)S(=O)(=O)c1ccc(S(=O)(=O)NCc2ccncc2)cc1 | 2% | i | 0% | 7.3µM* | 0%[38.3 µM] | -1%
NC1=NC(=O)/C(=C/c2ccc(-c3ccc(S(N)(=O)=O)cc3)o2)S1 | -27% | i | -9% | i | 32µM* | -11%
CC1CN(CC(O)COC(c2ccccc2)c2ccccc2)CC(C)O1 (centres undefined) | ? | i | ? | 21µM* | 1% | ?
COc1cc(NC(=O)c2nccn2C)cc(C(=O)Nc2cccc(C(F)(F)F)c2)c1 | ? | i | ? | 4.1µM*! | 8% | 6%
COc1ccccc1NC(C)(C)c1nnnn1-c1ccc(OC)c(OC)c1 | -25% | . | . | . | . | .
CCOC(=O)C1=C(CSc2nc3ccccc3s2)NC(=O)NC1c1cc(C)ccc1C (centres undefined) | 9% | i | 18µM* | i | . | ?
CC1CCC2(CC1)NC(=S)N(c1ccccc1)N2 (centres undefined) | ? | i | -3% | i | 0% | 8%
CC(C(=O)NCc1cccnc1)N(c1ccc(Oc2ccccc2)cc1)S(C)(=O)=O (centres undefined) | -5% | . | . | . | . | .
CCOc1ccc2nc(/N=C/c3c(C)[nH]n(-c4ccccc4)c3=O)sc2c1 | 15% | ? | 2.9µM* | ? | 4% | -29%
Cc1ccsc1C(=O)N(Cc1ccco1)C1CC1 | -2% | . | . | . | . | .
O=C(Nc1ncc(Cc2cccc(Cl)c2)s1)c1cccs1 | 8% | ? | 14% | 13µM* | 2% | ?
CC1Cc2ccccc2N1C(=O)CSc1nnc(-c2ccccc2Cl)o1 (centres undefined) | -29% | i | . | i | -1% | .
CCCCNC(=S)Nc1cccc(C)c1 | -29% | . | . | . | . | .
CC(C)(C)CC(=O)N1CCN(Cc2ccc3c(c2)OCO3)CC1 | 4% | i | -6%[9.22 µM] | i | 0% | -10%
COc1ccc(OC)c(S(=O)(=O)Nc2ccc3oc(C)c(C(C)=O)c3c2)c1 | -8% | i | -5% | ? | 1% | 18%
COc1ccc2ccccc2c1/C=N/NC(=O)c1cccc(Br)c1 | 0% | i | 8% | i | 0% | ?
COc1cccc(N2CCN(C(=O)c3ccc4c(c3)N(C)C3CCCCCN3C4=O)CC2)c1 (centres undefined) | -19% | . | . | . | . | .
CC(C)(C)C1CCC(OCC(O)CN2CCN(Cc3ccccc3)CC2)CC1 (centres undefined) | -30% | i | 15µM* | i | 0% | 41%
Cc1ccccc1NC(=O)CSc1ccc(N2CCC(C(=O)N3CCCCC3)CC2)nn1 | 0% | . | . | . | . | .
Cc1cccc(NC(=O)CN2C(=O)C(C)Oc3ccccc32)n1 (centres undefined) | 0% | i | -35% | i | 0% | -8%
